Assay outcomes (PubChem)
Luc counter = blocks Kinase-Glo luciferase, a counter-screen artifact. Potency, µM (top dose mostly 38.3 µM), without a hit: at the highest dose activity change, negative = inhibition, usual class: inhibitors. Q27757. actives 0.28% (n = 200,000). Kinase-Glo luciferase, ATP luminescence, 8 min; note: % is set by controls: 0 for no effect and ±100 for the full control effect; nearly all actives have a fitted effect of over 60% in size
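Inhibition of Kinase-Glo luciferase light generation was assessed at 10 uM ATP in pH 7.2 imidazole buffer, with luminescence measured after eight minutes at ambient temperature.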
HPGD inh = blocks human HPGD enzyme activity; P15428; purified HPGD, NADH fluorescence kinetic, PGE2 substrate; Potency, µM, inactives show at the highest dose activity change, negative = inhibition, usual class: inhibitors; actives 4.3% (n = 150,000); AID 894; active = well fitted inhibition curve with a large enough effect, not every such curve was filed as active; inconclusive = small, poorly fitted or top-dose-only effect, or another doubt; inactive = no such curve, though single readings can be large or run the other way; note: % is set by controls: 0 for no effect and ±100 for the full control effect
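NADH formation kinetics: reaction with 30 uM PGE2 and 1 mM NAD+ (final), 20 nM enzyme, Tris-HCl pH 8 with Tween 20, after 15 min compound preincubation at room temperature. Fluorescence change, last versus first of five reads.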
HTT aggregate = mutant huntingtin aggregation inhibition; actives 1.1% (n = 220,000); PC12 HttQ103-GFP aggregates, Acumen cytometry, 40 h; Potency, µM (series often up to 46.1 µM), without a hit: at the highest dose activity change, negative = inhibition, most hits filed as inhibitors; AID 1688; note: % is set by controls: 0 for no effect and ±100 for the full control effect; nearly all actives have a fitted effect of over 60% in size
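PC12 cells stably carrying ecdysone-inducible HTT exon 1 Q103–GFP were induced with tebufenozide (100 nM final) and treated with library compounds in titration. GFP aggregates in lysates were counted by laser scanning cytometry.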
HTT cytoprotect = Huntington cell model cytoprotection by ATP luminescence | PC12 HTT-Q103 induced, cytoprotection, ATP luminescence, 40 h | Potency, µM (top dose mostly 56.4 µM), without a hit: cytoprotection (ATP increase), usual class: activators | actives 0.14% (n = 230,000); note: % of control where 0% means no effect; nearly all actives have a fitted effect of over 45% in size
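PC12 cells with ecdysone-inducible HTT exon 1 Q103-GFP, induced with 100 nM tebufenozide and co-treated with library compounds in a dose series (1536-well, 1500 cells/well). Cytoprotection read as ATP content by ATPlite luminescence.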
ALDH1A1 inh = inhibitors of human aldehyde dehydrogenase 1A1; P00352; Purified ALDH1A1, NADH fluorescence, propionaldehyde substrate; Potency, µM (top dose mostly 75.3 µM), without a hit: at the top dose activity, negative = inhibition, usual class: inhibitors; actives 7.3% (n = 220,000); AID 1030; active = well fitted inhibition curve with a large enough effect, not every such curve was filed as active; inconclusive = small, poorly fitted or top-dose-only effect, or another doubt; inactive = no such curve, though single readings can be large or run the other way;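 note: plate controls were no enzyme wells and a reference inhibitor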
Target sequence (P00352 whole entry, looked up): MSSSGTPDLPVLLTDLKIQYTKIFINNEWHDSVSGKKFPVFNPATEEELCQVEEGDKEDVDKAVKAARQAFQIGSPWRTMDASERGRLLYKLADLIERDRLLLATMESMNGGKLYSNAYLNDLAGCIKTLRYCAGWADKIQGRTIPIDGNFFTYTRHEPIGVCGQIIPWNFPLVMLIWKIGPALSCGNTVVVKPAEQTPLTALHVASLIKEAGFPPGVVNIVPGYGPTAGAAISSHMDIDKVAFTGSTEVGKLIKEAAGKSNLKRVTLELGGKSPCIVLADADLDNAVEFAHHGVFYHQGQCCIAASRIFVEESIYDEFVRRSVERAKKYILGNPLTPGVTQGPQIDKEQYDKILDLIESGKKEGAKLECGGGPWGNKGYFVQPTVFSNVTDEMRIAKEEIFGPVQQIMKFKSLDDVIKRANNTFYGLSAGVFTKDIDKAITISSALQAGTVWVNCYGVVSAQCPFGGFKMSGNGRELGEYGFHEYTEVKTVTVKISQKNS
Lamin A splicing = changes lamin A minigene splicing in HeLa cells. Potency, µM (doses to about 46.1 µM), inactives show at the top dose ratio change, negative = inhibition, hits mostly inhibitors. HeLa LMNA splicing GFP/RFP minigene ratio, 48 h. actives 0.01% (n = 200,000); active = well fitted inhibition curve with a large enough effect in the signal ratio, with a control signal flat, not every such curve was filed as active; inconclusive = small, poorly fitted or top-dose-only effect, or effect the other way, or a change in a side signal; the % refers to the signal ratio; note: % is set by controls: 0 for no effect and ±100 for the full control effect
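S3 HeLa stable clones carrying a lamin A-EGFP splicing minigene plus DsRed2 were seeded at 600 cells/well in Opti-MEM with 2% FBS, pin-dosed and incubated 48 h at 37°C. Acumen cytometry (488 nm) gave the GFP/RFP total-intensity ratio.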
Starred values were filed as active, the others as inactive; u = inconclusive; x = not tested or not shown; [ ] = dose if it differs, or a comment. Sampled rows, rich in hits. Any-hit rate of the full collection: about 9%. Unless noted, calls come from the whole dose curve; as a rule, active = well fitted curve in the direction sought with a large enough effect; inconclusive = small, poorly fitted or top-dose-only effect, or another doubt; inactive = no such curve, though single readings can be large; an effect the other way counts as inactive or inconclusive. Potency is the fitted concentration of half-maximal effect.

SMILES	Luc counter	HPGD inh	HTT aggregate	HTT cytoprotect	ALDH1A1 inh	Lamin A splicing
CN1/C(=C\C(=O)Nc2ccc(Br)cc2)C(C)(C)c2ccccc21	0%	-6%	-11%	-1%[10 µM]	u	u
Cc1cc(OCc2cccc(Cl)c2)c(C)cc1CN1CCOCC1	3%	x	u	1.1µM*	5%	x
Cc1ccc(N2CC(C(=O)N3CCN(C(=O)c4ccco4)CC3)CC2=O)cc1 (configuration not stated)	-1%	-5%	-6%	-4%[10 µM]	u	-8%
N#CCCN(Cc1ccccc1)C(=S)Nc1ccc(F)cc1	x	x	0%[9.22 µM]	-15%[10 µM]	u	-1%[46 µM]
O=C(N/N=C/c1cc2c(cc1Br)OCO2)c1ccccn1	x	x	16%[9.22 µM]	10%[10 µM]	0%	x
NC1=CC(=O)c2cccc3cccc1c23	-6%	-14%	u	-107%	1µM*	15%
O=C(c1cccc([N+](=O)[O-])c1)N1CCN(Cc2ccc3c(c2)OCO3)CC1	0%	x	31%	6%	-2%	x
Cc1ccccc1CN(c1ccc(C(=O)Nc2cccnc2)cc1)S(C)(=O)=O	2%	-5%	-13%	5%	24%	2%
CC(=O)C(=Cc1ccc(O)cc1)C(C)=O	x	x	-5%[9.22 µM]	6%[10 µM]	7.1µM*	-5%[46 µM]
NC(=S)Cc1nc(-c2ccccc2)cs1	-5%	-17%	1%	21%[10 µM]	3.2µM*	u
O=C(CN1CCN(c2ccc(F)cc2)CC1)Nc1nnc(-c2ccccc2)s1	0%	-8%	9%	3%[10 µM]	28µM*	-2%
O=C(CCNS(=O)(=O)c1cccc2nonc12)NCCc1ccc(Cl)cc1	4%	-5%	-3%	-5%	20µM*	-11%
CN(C)c1ccc(CNC(=O)C2(C)C=CCN2C(=O)c2ccccc2)cc1 (configuration not stated)	-6%	-17%	x	18%	18µM*	x
O=C(Nc1ccccn1)C1CCN(S(=O)(=O)c2cccc3nonc23)CC1	-4%	-16%	2%	6%	28µM*	-1%
CC(=O)C1C(=O)C=C(c2cccs2)CC1c1ccccc1 (configuration not stated)	0%	x	-13%	-46%	u	9%[9.22 µM]
CCNC(=S)N1CCN(c2ccc([N+](=O)[O-])cc2)CC1	-3%	-10%	1%	-2%	3.2µM*	2%
Cc1ccc2c(c1)nnn2C1CCN(S(=O)(=O)c2ccc(C(=O)O)cc2)CC1	5%	x	-12%[9.22 µM]	-19%[10 µM]	13%	4%[46 µM]
Cc1ccc(NC(=O)CN2C(=O)S/C(=C/c3ccc(-c4cc(C(=O)O)ccc4C)o3)C2=O)cc1C	3%	32µM*	13%	-6%	u	-2%
Cc1ccc(Cl)cc1Nc1nc(-c2sc(NC(=O)c3ccccc3)nc2C)cs1	-10%	u	-1%	-45%	20µM*	5%
CCOC(=O)N1CCN(C(=O)c2ccc(OCC)cc2)CC1	-2%	x	20%[9.22 µM]	12%[10 µM]	2%	9%[46 µM]
N#CC1=C(N)OC2=C(C(=O)CCC2)[C@]12C(=O)N(CC(N)=O)c1ccccc12	x	x	5%	11%	9%	0%
O=C(CSc1nc(-c2ccco2)cc(C(F)(F)F)n1)Nc1ccc2c(c1)OCO2	2%	-11%	-27%	-10%[10 µM]	2%	-8%
O=[N+]([O-])c1ccc(Oc2cccc3cccnc23)c([N+](=O)[O-])c1	3%	-5%	22µM*	x	u	u
O=C(Nc1nccs1)c1ccc(-c2ccc(Cl)cc2)o1	-7%	x	-5%[9.22 µM]	1%[10 µM]	-12%	-6%[46 µM]
COc1n[nH]c(C(=O)Nc2cc(F)ccc2C)c1[N+](=O)[O-]	3%	-18%	u	x	-4%	-6%
SMILES	Luc counter	HPGD inh	HTT aggregate	HTT cytoprotect	ALDH1A1 inh	Lamin A splicing
O=C(N/C(=C/c1ccccc1)C(=O)N1CCCCCC1)c1ccccc1	2%	x	0%	-6%	u	x
Cc1ccc(S(=O)(=O)N/N=C\c2cccnc2)cc1	1%	-15%	16%	-30%	u	u
CC(=O)Nc1ccc(S(=O)(=O)N2CCC(NC(=O)C(Cc3cccn3C)NC(C)=O)CC2)cc1 (configuration not stated)	0%	-2%	10%	16%	u	6%
COc1ccccc1OCCNc1cc(N2CCCCC2)ccc1[N+](=O)[O-]	2%	-19%	u	21%[10 µM]	18µM*	u
O=C(N/C(=C/c1ccccc1)C(=O)N1CCOCC1)c1ccc([N+](=O)[O-])cc1	-2%	x	-10%	-27%	-5%	27%[46 µM]
Cc1ccc(Nc2cc(-n3cccn3)ncn2)c(C)c1	1%	-5%	2%[9.22 µM]	-4%	u	1%
COc1ccc(NC(=O)C(=O)N/N=C/c2cc(C)n(-c3cccc(Cl)c3Cl)c2C)c(OC)c1	-6%	u	-8%	-3%	32µM*	-15%
O=C(NNC(=O)C1CCN(S(=O)(=O)c2ccc(Cl)cc2)CC1)c1ccc(Cl)cc1	1%	2%	-4%	0%	1%	-2%
Cc1ccccc1-c1ccc(=O)n(CC(=O)Nc2ccc(-n3cnnn3)cc2)n1	x	x	9%[9.22 µM]	-1%[10 µM]	x	x
Cc1ccc(Cl)c(NC(=O)CCl)c1Cl	-2%	x	-5%	26%[10 µM]	u	u
CN1CCN(C(=O)c2cc3nc(-c4ccc(F)cc4)cc(C(F)(F)F)n3n2)CC1	-2%	11µM*	-20%	7%	-6%	-4%
CCCNC(=O)CNC(=S)N(Cc1ccccc1F)C1CCCCC1	0%	x	-33%	3%[10 µM]	10µM*	1%[46 µM]
CCC(c1nnnn1CCc1ccccc1)N(Cc1ccco1)Cc1cc2cccc(C)c2[nH]c1=O (configuration not stated)	4%	-20%	-38%	-26%	u	-4%
O=C(c1ccccc1Br)N1CCC(c2nc3ccccc3o2)CC1	x	x	x	x	x	5%[46 µM]
CC1CCCC(=C\c2ccccc2)/C1=N/O (configuration not stated)	-6%	3.2µM*	13%	x	-8%	-1%
CSc1nc(=S)c2[nH]c(=S)[nH]c2[nH]1	x	x	3%[9.22 µM]	15%[10 µM]	1.4µM*	x
Cc1ccc2c(c1)N=C(c1ccccc1)CC(C(Cl)Cl)=N2	x	x	20%[9.22 µM]	5%[10 µM]	x	x
COc1ccc(NS(=O)(=O)c2cc(NC(=O)c3ccco3)ccc2N2CCCC2)cc1	-1%	-7%	25%	-18%[10 µM]	u	u
